Counter-ions that a name gives are not always drawn. ± gives the standard deviation of the averaged measurements.
Assays:
Assay in all cases: growth (OD600 after 10 h); higher = more growth (less inhibition)
[1] = system: E. coli TESEC Alr+ wild-type control; conditions: compound 0.1 mM; raw OD600 reference: median of DMSO wells 0.241, cell-free background 0.041
Procedure: (§1)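 TESEC Mtb Alr E. coli, or the Alr+ wild-type control, in 384-well plates with Prestwick library compounds at 0.1 mM and 1% DMSO, across arabinose induction levels of 1E3 to 1E7 nM. Growth is read as OD600 after 10 h at 37 °C in triplicate biological replicates.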

[2] = system: E. coli TESEC Mtb Alr; conditions: compound 0.1 mM
Procedure: as §1

[3] = system: E. coli TESEC Mtb Asd; conditions: compound 0.1 mM
Procedure: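 TESEC E. coli strains in which the native enzyme is deleted and replaced by arabinose-inducible Mtb Asd, DapB, CysH or TrpD, each grown in its selective medium. Strains were screened against the Prestwick library at 0.1 mM and 1% DMSO in 384-well format at low and high arabinose induction. Growth is read as OD600 after 10 h in triplicate.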

[4] = system: E. coli TESEC Mtb Alr; conditions: compound 0.1 mM; remark: listed apart in the source
Procedure: (§2)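 TESEC Mtb Alr E. coli (ΔaraC ΔtolC ΔentC Δalr ΔdadX, arabinose-inducible Mtb Alr) or the Alr+ wild-type control strain, grown in defined M9-fructose medium without D-alanine in 96-well plates with Prestwick library compounds at 0.1 mM and 1% DMSO. Low Alr induction is 0.1 µM arabinose and high induction is 10 mM arabinose.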

[5] = system: E. coli TESEC Alr+ wild-type control; conditions: compound 0.1 mM; raw OD600 reference: median of DMSO wells 0.49, cell-free background 0.052
Procedure: as §2

[6] = arabinose 1000 nM, raw OD600 reference: median of DMSO wells 0.294, cell-free background 0.041
[7] = arabinose 10000 nM, raw OD600 reference: median of DMSO wells 0.264, cell-free background 0.041
[8] = arabinose 100000 nM, raw OD600 reference: median of DMSO wells 0.201, cell-free background 0.041
[9] = arabinose 1000000 nM, raw OD600 reference: median of DMSO wells 0.193, cell-free background 0.041
[10] = arabinose 10000000 nM, raw OD600 reference: median of DMSO wells 0.146, cell-free background 0.041
[11] = arabinose induction (level): High, raw OD600 reference: median of DMSO wells 0.331, cell-free background 0.041
[12] = arabinose induction (level): Low, raw OD600 reference: median of DMSO wells 0.417, cell-free background 0.041
[13] = arabinose 100 nM, raw OD600 reference: median of DMSO wells 0.413, cell-free background 0.052
[14] = arabinose 10000000 nM, raw OD600 reference: median of DMSO wells […], cell-free background 0.052

C#C[C@]1(O)CC[C@H]2[C@@H]3[C@H](C)CC4=C(CCC(=O)C4)[C@H]3CC[C@@]21C [Tibolone]
growth [1]: 0.141 ± 0.0097
growth [2, 6]: 0.162 ± 0.017
growth [2, 7]: 0.155 ± 0.031
growth [2, 8]: 0.15 ± 0.021
growth [2, 9]: 0.0695 ± 0.00095
growth [2, 10]: 0.148 ± 0.0066
growth [3, 11]: 0.167 ± 0.036
growth [3, 12]: 0.316 ± 0.047
growth [4, 13]: 0.362 ± 0.046
growth [4, 14]: 0.137 ± 0.003

CN(C)CCC(c1ccc(Cl)cc1)c1ccccn1 (configuration not stated) [Chlorpheniramine maleate]
growth [1]: 0.22 ± 0.0024
growth [2, 6]: 0.264 ± 0.022
growth [2, 7]: 0.259 ± 0.0028
growth [2, 8]: 0.18 ± 0.018
growth [2, 9]: 0.162 ± 0.0019
growth [2, 10]: 0.135 ± 0.0055
growth [3, 11]: 0.291 ± 0.091
growth [3, 12]: 0.399 ± 0.061
growth [4, 13]: 0.4277 ± 0.0018
growth [4, 14]: 0.325 ± 0.01

O=c1[nH]c(=O)n(C2CCCO2)cc1F (configuration not stated) [Tegafur]
growth [1]: 0.2441 ± 0.0016
growth [2, 6]: 0.284 ± 0.0093
growth [2, 7]: 0.2613 ± 0.001
growth [2, 8]: 0.208 ± 0.0031
growth [2, 9]: 0.224 ± 0.013
growth [2, 10]: 0.135 ± 0.0053
growth [3, 11]: 0.366 ± 0.03
growth [3, 12]: 0.359 ± 0.091
growth [4, 13]: 0.407 ± 0.011
growth [4, 14]: 0.346 ± 0.011

OC(Cn1cncn1)(Cn1cncn1)c1ccc(F)cc1F [Fluconazole]
growth [1]: 0.2384 ± 0.0019
growth [2, 6]: 0.29 ± 0.005
growth [2, 7]: 0.276 ± 0.0067
growth [2, 8]: 0.187 ± 0.029
growth [2, 9]: 0.211 ± 0.0083
growth [2, 10]: 0.14 ± 0.0056
growth [3, 11]: 0.267 ± 0.015
growth [3, 12]: 0.283 ± 0.037
growth [4, 13]: 0.411 ± 0.012
growth [4, 14]: 0.357 ± 0.017

O=C1NCCN1CCN1CCC(c2cn(-c3ccc(F)cc3)c3ccc(Cl)cc23)CC1 [Sertindole]
growth [1]: 0.0429 ± 0.0029
growth [2, 6]: 0.04057 ± 0.00035
growth [2, 7]: 0.04073 ± 0.00025
growth [2, 8]: 0.0409 ± 0.0004
growth [2, 9]: 0.04 ± 0.0001
growth [2, 10]: 0.0443 ± 0.0027
growth [3, 11]: 0.0531 ± 0.0039
growth [3, 12]: 0.0504 ± 0.003
growth [4, 13]: 0.167 ± 0.2
growth [4, 14]: 0.0524 ± 0.00098

NC1CCN(c2c(F)cc3c(=O)c(C(=O)O)cn(C4CC4)c3c2Cl)C1 (configuration not stated) [Clinafloxacin]
growth [1]: 0.0416 ± 0.0001
growth [2, 6]: 0.0399 ± 0.00042
growth [2, 7]: 0.0399 ± 0.00047
growth [2, 8]: 0.0418 ± 0.0019
growth [2, 9]: 0.03957 ± 5.8e-05
growth [2, 10]: 0.04037 ± 0.00015
growth [3, 11]: 0.0476 ± 0.0014
growth [3, 12]: 0.0476 ± 0.0014
growth [4, 13]: 0.05347 ± 0.0004
growth [4, 14]: 0.0504 ± 0.00086

CC(C)Cc1ccc([C@H](C)C(=O)O)cc1 [S-(+)-ibuprofen]
growth [1]: 0.236 ± 0.012
growth [2, 6]: 0.269 ± 0.013
growth [2, 7]: 0.24 ± 0.006
growth [2, 8]: 0.166 ± 0.0055
growth [2, 9]: 0.194 ± 0.0082
growth [2, 10]: 0.129 ± 0.0024
growth [3, 11]: 0.262 ± 0.015
growth [3, 12]: 0.311 ± 0.0056
growth [4, 13]: 0.402 ± 0.012
growth [4, 14]: 0.329 ± 0.004

COc1ccccc1OCC(O)CN1CCN(CC(=O)Nc2c(C)cccc2C)CC1 (configuration not stated) [Ranolazine]
growth [1]: 0.207 ± 0.0059
growth [2, 6]: 0.309 ± 0.036
growth [2, 7]: 0.285 ± 0.0092
growth [2, 8]: 0.155 ± 0.012
growth [2, 9]: 0.178 ± 0.0088
growth [2, 10]: 0.135 ± 0.0073
growth [3, 11]: 0.171 ± 0.014
growth [3, 12]: 0.342 ± 0.085
growth [5]: 0.471 ± 0.068
growth [4, 13]: 0.4233 ± 0.0032
growth [4, 14]: 0.301 ± 0.014

C1CCC(C(CC2CCCCN2)C2CCCCC2)CC1 (configuration not stated) [Perhexiline maleate]
growth [1]: 0.0393 ± 0.0002
growth [2, 6]: 0.0389 ± 0.00046
growth [2, 7]: 0.03913 ± 0.00021
growth [2, 8]: 0.0407 ± 0.00064
growth [2, 9]: 0.03897 ± 0.00023
growth [2, 10]: 0.0389 ± 0.0004
growth [3, 11]: 0.04767 ± 0.00047
growth [3, 12]: 0.048 ± 0.0016
growth [4, 13]: 0.168 ± 0.18
growth [4, 14]: 0.0522 ± 0.0012

C[C@]12C=CC(=O)C=C1CC[C@@H]1[C@@H]2C(=O)C[C@@]2(C)[C@H]1CC[C@]2(O)C(=O)CO [Prednisone]
growth [1]: 0.221 ± 0.01
growth [2, 6]: 0.298 ± 0.017
growth [2, 7]: 0.256 ± 0.0052
growth [2, 8]: 0.203 ± 0.012
growth [2, 9]: 0.173 ± 0.0063
growth [2, 10]: 0.162 ± 0.0056
growth [3, 11]: 0.237 ± 0.029
growth [3, 12]: 0.414 ± 0.042
growth [5]: 0.479 ± 0.044
growth [4, 13]: 0.412 ± 0.005
growth [4, 14]: 0.352 ± 0.019

C[C@H](CCC(=O)O)[C@H]1CC[C@H]2[C@@H]3C(=O)C[C@@H]4CC(=O)CC[C@]4(C)[C@H]3CC(=O)[C@]12C [Dehydrocholic acid]
growth [1]: 0.252 ± 0.0042
growth [2, 6]: 0.252 ± 0.062
growth [2, 7]: 0.25 ± 0.012
growth [2, 8]: 0.186 ± 0.022
growth [2, 9]: 0.183 ± 0.0057
growth [2, 10]: 0.138 ± 0.0079
growth [3, 11]: 0.329 ± 0.068
growth [3, 12]: 0.33 ± 0.07
growth [4, 13]: 0.406 ± 0.0045
growth [4, 14]: 0.3 ± 0.0058

Source: the supplement of paper PMC9262897, “Low-cost anti-mycobacterial drug discovery using engineered E. coli” (Nature Communications, 2022)
